Data as given in publication PMC5515408, “Sequence-specific DNA binding by MYC/MAX to low-affinity non-E-box motifs”.
Whole data set: some 5,000 sequences, median “log2 normalized fluorescence” near 0.089, cut for the highest 2% near 0.81. The sample as a whole holds a higher share of the highest values than the screen did.

What follows are sequences tested against MYC (p64);MAX (p21), in MYC:MAX (human;human, UniProt P01106-1;P61244-2 1-439;1-151, |) (assay: protein-binding microarray (anti-MAX antibody); PBM: 15 mM Tris-HCl pH 7.5, 100 mM KCl, 0.075% NP40, 7.5 mM beta-mercaptoethanol, 375 ng/ul BSA, 8 ng/ul poly(dA-dT):(dA-dT), 550 ng complex, 60 min, room tempe; high values mean tight binding). Conditions: protein: recombinant;recombinant; tags: 6xHis;6xHis; copies: 1;1; label: 3' end of printed strand (linker) attached to glass slide; dsDNA, one strand shown.
Outline: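 Recombinant His-tagged human MYC:MAX or MAX:MAX dimers (550 ng, expressed in E. coli) were incubated for 60 min at room temperature in Tris-KCl buffer, pH 7.5, with NP40, BSA and poly(dA-dT) competitor. The custom Agilent glass array held ~5000 unique 12-nt sequences, each spotted in triplicate and made double-stranded by primer extension. Bound protein was detected with anti-MAX and secondary antibodies and scanned at 543 nm. Binding is reported as log2 normalized fluorescence.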

MYC (p64);MAX (p21), in MYC:MAX, sequence (P01106 16-454, chain 1 of 2): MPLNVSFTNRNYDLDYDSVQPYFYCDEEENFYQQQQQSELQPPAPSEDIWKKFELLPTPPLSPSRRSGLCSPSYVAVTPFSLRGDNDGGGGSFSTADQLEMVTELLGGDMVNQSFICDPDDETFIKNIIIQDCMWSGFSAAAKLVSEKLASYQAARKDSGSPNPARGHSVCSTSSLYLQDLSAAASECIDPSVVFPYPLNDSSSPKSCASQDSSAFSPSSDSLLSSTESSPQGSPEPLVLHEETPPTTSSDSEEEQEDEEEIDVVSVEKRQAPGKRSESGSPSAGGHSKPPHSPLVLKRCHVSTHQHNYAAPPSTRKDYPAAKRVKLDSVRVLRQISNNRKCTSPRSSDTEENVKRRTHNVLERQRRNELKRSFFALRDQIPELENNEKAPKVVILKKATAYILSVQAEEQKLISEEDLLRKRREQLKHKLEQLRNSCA
MYC (p64);MAX (p21), in MYC:MAX, sequence (P61244 other isoform, or with tags, fused parts or gaps |, chain 2 of 2): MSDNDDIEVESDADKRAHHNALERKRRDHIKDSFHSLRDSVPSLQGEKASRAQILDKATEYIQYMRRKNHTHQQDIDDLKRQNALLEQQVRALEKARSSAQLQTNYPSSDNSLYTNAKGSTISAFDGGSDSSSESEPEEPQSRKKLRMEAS

Row | Sequence | binding signal
1 | CCGGCCGGCACGTGGTATTAATAGCTAAGATTACTATATCGACG | 0.723 log2 normalized fluorescence
2 | CCGGCTGAAGAGGGGTATTAATAGCTAAGATTACTATATCGACG | 0.288 log2 normalized fluorescence
3 | CCGGCTGAGGCGAAGTATTAATAGCTAAGATTACTATATCGACG | 0.0114 log2 normalized fluorescence
4 | CCGGCTGTCACGTGATATTAATAGCTAAGATTACTATATCGACG | 0.587 log2 normalized fluorescence
5 | CCGGCTTACACGTGGTCTTAATAGCTAAGATTACTATATCGACG | 0.679 log2 normalized fluorescence
6 | CCGGCAGACACGTGATCTTAATAGCTAAGATTACTATATCGACG | 0.751 log2 normalized fluorescence
7 | CCGGCTGAAGGACCGTATTAATAGCTAAGATTACTATATCGACG | 0.0673 log2 normalized fluorescence
8 | CCGGCGTACACGTGGTATTAATAGCTAAGATTACTATATCGACG | 0.671 log2 normalized fluorescence
9 | CCGGCTGAGAGGCCGTATTAATAGCTAAGATTACTATATCGACG | 0.0066 log2 normalized fluorescence
10 | CCGGCTTGCACGTGGTATTAATAGCTAAGATTACTATATCGACG | 1.01 log2 normalized fluorescence
11 | CCGGCAGACATGGGGTATTAATAGCTAAGATTACTATATCGACG | 0.458 log2 normalized fluorescence
12 | CCGGCAGACACGTGGTGTTAATAGCTAAGATTACTATATCGACG | 0.826 log2 normalized fluorescence
13 | CCGGCACTCACGTGGTATTAATAGCTAAGATTACTATATCGACG | 0.862 log2 normalized fluorescence
14 | CCGGCTGAACTCGAGTATTAATAGCTAAGATTACTATATCGACG | 0.253 log2 normalized fluorescence
15 | CCGGCTTACACGTGGGATTAATAGCTAAGATTACTATATCGACG | 0.81 log2 normalized fluorescence
16 | CCGGCAGACACGTGGTATTAATAGCTAAGATTACTATATCGACG | 0.798 log2 normalized fluorescence
17 | CCGGCTGATCGCTTGTATTAATAGCTAAGATTACTATATCGACG | -0.00084 log2 normalized fluorescence
18 | CCGGCTGACACATGGTTTTAATAGCTAAGATTACTATATCGACG | 0.817 log2 normalized fluorescence
19 | CCGGCTATCACGTGGTATTAATAGCTAAGATTACTATATCGACG | 0.71 log2 normalized fluorescence
20 | CCGGCCGACACGTCGTATTAATAGCTAAGATTACTATATCGACG | 0.338 log2 normalized fluorescence
21 | CCGGCTGACTCTTGGTATTAATAGCTAAGATTACTATATCGACG | 0.16 log2 normalized fluorescence
22 | CCGGCCAGCACGTGGTATTAATAGCTAAGATTACTATATCGACG | 0.793 log2 normalized fluorescence
23 | CCGGCGCGCACGTGGTATTAATAGCTAAGATTACTATATCGACG | 0.813 log2 normalized fluorescence
24 | CCGGCTGATCATTTGTATTAATAGCTAAGATTACTATATCGACG | 0.247 log2 normalized fluorescence
25 | CCGGCTGACGACAAGTATTAATAGCTAAGATTACTATATCGACG | 0.0769 log2 normalized fluorescence

Row | Sequence | binding signal
26 | CCGGCTGACACGTGGGATTAATAGCTAAGATTACTATATCGACG | 0.669 log2 normalized fluorescence
27 | CCGGCTACTACGTGGTATTAATAGCTAAGATTACTATATCGACG | 0.34 log2 normalized fluorescence
28 | CCGGCCGCCACGTGGTCTTAATAGCTAAGATTACTATATCGACG | 0.884 log2 normalized fluorescence
29 | CCGGCTGACCAAGTGTATTAATAGCTAAGATTACTATATCGACG | 0.214 log2 normalized fluorescence
30 | CCGGCTGAAATGCCGTATTAATAGCTAAGATTACTATATCGACG | 0.0989 log2 normalized fluorescence
31 | CCGGCTGAGACCTGCTATTAATAGCTAAGATTACTATATCGACG | -0.0388 log2 normalized fluorescence
32 | CCGGCAGACACTTGGTATTAATAGCTAAGATTACTATATCGACG | 0.421 log2 normalized fluorescence
33 | CCGGCTGAAACACAGTATTAATAGCTAAGATTACTATATCGACG | 0.249 log2 normalized fluorescence
34 | CCGGCTGAATCAGAGTATTAATAGCTAAGATTACTATATCGACG | 0.0753 log2 normalized fluorescence
35 | CCGGCTGAGCGCAGGTATTAATAGCTAAGATTACTATATCGACG | 0.113 log2 normalized fluorescence
36 | CCGGCGGAGACGATGTTTTAATAGCTAAGATTACTATATCGACG | 0.0761 log2 normalized fluorescence
37 | CCGGCTGAACGGTTGTATTAATAGCTAAGATTACTATATCGACG | 0.123 log2 normalized fluorescence
38 | CCGGCTGATCCCGCGTATTAATAGCTAAGATTACTATATCGACG | 0.218 log2 normalized fluorescence
39 | CCGGCGCACACGTGGTATTAATAGCTAAGATTACTATATCGACG | 0.906 log2 normalized fluorescence
40 | CCGGCTGACACGTAGAGTTAATAGCTAAGATTACTATATCGACG | 0.293 log2 normalized fluorescence
41 | CCGGCTGACGGATGGTATTAATAGCTAAGATTACTATATCGACG | 0.302 log2 normalized fluorescence
42 | CCGGCGGTCACGTGGTATTAATAGCTAAGATTACTATATCGACG | 0.805 log2 normalized fluorescence
43 | CCGGCTGCCACGTGGTATTAATAGCTAAGATTACTATATCGACG | 0.82 log2 normalized fluorescence
44 | CCGGCTGATGTAATGTATTAATAGCTAAGATTACTATATCGACG | 0.000857 log2 normalized fluorescence
45 | CCGGCAATCTAGTCTACTTAATAGCTAAGATTACTATATCGACG | 0.0163 log2 normalized fluorescence
46 | CCGGCAGATACGTGGTGTTAATAGCTAAGATTACTATATCGACG | 0.257 log2 normalized fluorescence
47 | CCGGCTGACACGTGTAGTTAATAGCTAAGATTACTATATCGACG | 0.834 log2 normalized fluorescence
48 | CCGGCTGACACGTGAGGTTAATAGCTAAGATTACTATATCGACG | 0.702 log2 normalized fluorescence
49 | CCGGCTGAACCGCGGTATTAATAGCTAAGATTACTATATCGACG | 0.103 log2 normalized fluorescence
50 | CCGGCTGAGCCGCTGTATTAATAGCTAAGATTACTATATCGACG | 0.0565 log2 normalized fluorescence

Row | Sequence | binding signal
51 | CCGGCTGCCACGTGTTATTAATAGCTAAGATTACTATATCGACG | 0.969 log2 normalized fluorescence
52 | CCGGCTCCAACGTGGTATTAATAGCTAAGATTACTATATCGACG | 0.579 log2 normalized fluorescence
53 | CCGGCTGACCAGTTGTATTAATAGCTAAGATTACTATATCGACG | 0.159 log2 normalized fluorescence
54 | CCGGCTGACGGACAGTATTAATAGCTAAGATTACTATATCGACG | 0.124 log2 normalized fluorescence
55 | CCGGCTGCCACGTGATATTAATAGCTAAGATTACTATATCGACG | 0.881 log2 normalized fluorescence
56 | CCGGCTGAATTCCCGTATTAATAGCTAAGATTACTATATCGACG | 0.003 log2 normalized fluorescence
57 | CCGGCTCACACGCGGTTTTAATAGCTAAGATTACTATATCGACG | 0.822 log2 normalized fluorescence
58 | CCGGCTGTCAAGTGGCATTAATAGCTAAGATTACTATATCGACG | 0.1 log2 normalized fluorescence
59 | CCGGCTGACCACCCGTATTAATAGCTAAGATTACTATATCGACG | 0.348 log2 normalized fluorescence
60 | CCGGCTGACCATTGGTATTAATAGCTAAGATTACTATATCGACG | 0.0788 log2 normalized fluorescence
61 | CCGGCTCACACGAGGTTTTAATAGCTAAGATTACTATATCGACG | 0.866 log2 normalized fluorescence
62 | CCGGCTGAAGGCCCGTATTAATAGCTAAGATTACTATATCGACG | 0.0982 log2 normalized fluorescence
63 | CCGGCTGAAAGAATGTATTAATAGCTAAGATTACTATATCGACG | 0.0901 log2 normalized fluorescence
64 | CCGGCTGAAGAGCTGTATTAATAGCTAAGATTACTATATCGACG | 0.00393 log2 normalized fluorescence
65 | CCGGCTGACACGTGGATTTAATAGCTAAGATTACTATATCGACG | 0.893 log2 normalized fluorescence
66 | CCGGCTGAAGGGGGGTATTAATAGCTAAGATTACTATATCGACG | 0.855 log2 normalized fluorescence
67 | CCGGCTCACACGTGGTATTAATAGCTAAGATTACTATATCGACG | 0.998 log2 normalized fluorescence
68 | CCGGCTGACGTTTGGTATTAATAGCTAAGATTACTATATCGACG | 0.243 log2 normalized fluorescence
69 | CCGGCTGAGGGACGGTATTAATAGCTAAGATTACTATATCGACG | 0.0602 log2 normalized fluorescence
70 | CCGGCTGGCACCCGGTATTAATAGCTAAGATTACTATATCGACG | 0.242 log2 normalized fluorescence
71 | CCGGCTCACACGTCGTATTAATAGCTAAGATTACTATATCGACG | 0.506 log2 normalized fluorescence
72 | CCGGCTGAGTCCGCGTATTAATAGCTAAGATTACTATATCGACG | 0.0725 log2 normalized fluorescence
73 | CCGGCTCACGATGGGGCTTAATAGCTAAGATTACTATATCGACG | 0.398 log2 normalized fluorescence
